Assay results: ChEMBL document CHEMBL3988442, “University of Dundee, Small-Polar-MMV Screening Library” (2021)
For some assays here: Results with a measured potency or affinity are listed apart.

Key:
Set-up in all cases: scale not given: direction of the effect not stated beside the values
[1] = target: Protein translocase subunit SecA (Escherichia coli (strain K12)) (UniProt P10408); assay: Assay to Identify E. coli SecA ATPase Inhibitors; assay type: functional; settings: 30 µM
[2] = target: T1, Ubiquitin-activating enzyme e1, putative (Leishmania donovani (strain BPK282A1)) (UniProt E9BSI1); assay: Leishmania donovani Ubiquitin Activating Enzyme (LdE1); assay type: functional; settings: 30 µM
T1 sequence (whole entry): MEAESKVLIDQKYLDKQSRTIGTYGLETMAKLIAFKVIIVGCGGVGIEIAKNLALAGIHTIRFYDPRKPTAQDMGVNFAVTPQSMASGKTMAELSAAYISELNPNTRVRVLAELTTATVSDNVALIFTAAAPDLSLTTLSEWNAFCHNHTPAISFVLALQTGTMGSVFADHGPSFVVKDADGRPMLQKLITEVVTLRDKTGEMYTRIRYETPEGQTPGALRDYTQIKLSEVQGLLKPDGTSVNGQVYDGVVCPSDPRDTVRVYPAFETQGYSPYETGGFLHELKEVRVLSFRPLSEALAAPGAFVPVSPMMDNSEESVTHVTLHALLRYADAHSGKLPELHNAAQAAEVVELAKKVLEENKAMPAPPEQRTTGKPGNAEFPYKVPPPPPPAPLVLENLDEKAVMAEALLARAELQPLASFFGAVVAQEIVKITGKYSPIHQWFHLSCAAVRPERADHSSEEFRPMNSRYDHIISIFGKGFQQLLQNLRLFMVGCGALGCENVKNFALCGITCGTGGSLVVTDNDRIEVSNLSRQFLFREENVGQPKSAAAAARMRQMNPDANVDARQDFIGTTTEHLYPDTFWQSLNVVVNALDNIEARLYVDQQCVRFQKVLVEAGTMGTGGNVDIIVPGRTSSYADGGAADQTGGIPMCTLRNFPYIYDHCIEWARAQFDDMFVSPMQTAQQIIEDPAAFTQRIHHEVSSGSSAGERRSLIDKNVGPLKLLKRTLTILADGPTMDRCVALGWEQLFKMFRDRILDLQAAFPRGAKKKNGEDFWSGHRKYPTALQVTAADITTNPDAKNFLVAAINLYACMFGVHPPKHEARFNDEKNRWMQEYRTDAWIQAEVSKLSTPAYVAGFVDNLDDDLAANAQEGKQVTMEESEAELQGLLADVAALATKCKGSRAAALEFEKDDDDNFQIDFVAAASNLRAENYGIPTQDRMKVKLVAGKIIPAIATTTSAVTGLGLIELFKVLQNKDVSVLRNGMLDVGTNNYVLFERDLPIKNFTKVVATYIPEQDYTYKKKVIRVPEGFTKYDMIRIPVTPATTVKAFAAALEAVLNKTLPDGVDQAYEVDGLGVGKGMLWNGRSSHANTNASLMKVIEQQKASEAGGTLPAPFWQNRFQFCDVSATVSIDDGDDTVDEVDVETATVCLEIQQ

[3] = target: Sialic acid-binding Ig-like lectin 9 (Homo sapiens) (UniProt Q9Y336); assay: Hs-Siglec9 ALPHAscreen SOP 20170721; settings: 10 µM
Chain of Sialic acid-binding Ig-like lectin 9 (Homo sapiens) (Q9Y336 whole entry): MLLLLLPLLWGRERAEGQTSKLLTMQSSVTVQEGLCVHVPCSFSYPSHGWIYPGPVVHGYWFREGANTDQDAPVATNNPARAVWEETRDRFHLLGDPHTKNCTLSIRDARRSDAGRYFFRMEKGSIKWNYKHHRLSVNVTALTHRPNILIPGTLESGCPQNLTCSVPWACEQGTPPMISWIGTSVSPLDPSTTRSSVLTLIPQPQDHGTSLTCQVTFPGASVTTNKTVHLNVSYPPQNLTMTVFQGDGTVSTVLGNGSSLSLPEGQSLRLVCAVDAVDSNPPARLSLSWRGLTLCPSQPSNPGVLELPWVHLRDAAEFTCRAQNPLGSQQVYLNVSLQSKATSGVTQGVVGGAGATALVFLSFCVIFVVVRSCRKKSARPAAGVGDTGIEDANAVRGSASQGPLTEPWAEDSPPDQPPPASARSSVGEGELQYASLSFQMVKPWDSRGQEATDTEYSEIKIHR

[4] = system: Trypanosoma cruzi; assay: Trypanosoma cruzi phosphomannomutase and mannose-1-phosphate guanylyltransferase assay; assay type: functional; settings: 10 µM
[5] = target: T2, Arginase-2, mitochondrial (Homo sapiens) (UniProt P78540); assay: in vitro enzyme assay to detect the production of urea directly proportional to the activity of Arginase II; assay type: functional; settings: 33.3 µM; also: in the data most compounds retested in dose-response had high values
T2 sequence (whole entry): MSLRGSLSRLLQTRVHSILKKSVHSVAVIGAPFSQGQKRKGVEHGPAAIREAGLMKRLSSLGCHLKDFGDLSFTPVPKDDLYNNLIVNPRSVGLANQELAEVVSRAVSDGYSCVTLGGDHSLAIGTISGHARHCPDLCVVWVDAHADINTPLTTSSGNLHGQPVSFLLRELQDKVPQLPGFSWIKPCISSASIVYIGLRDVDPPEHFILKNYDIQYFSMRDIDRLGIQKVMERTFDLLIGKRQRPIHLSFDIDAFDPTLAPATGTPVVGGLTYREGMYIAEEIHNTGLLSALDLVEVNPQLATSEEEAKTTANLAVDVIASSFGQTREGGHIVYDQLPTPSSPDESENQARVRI

[6] = target: T3, Proteasome subunit beta (Trypanosoma cruzi) (UniProt O96673); assay: Trypanosoma cruzi proteasome chymotrypsin-like activity (TcProtChymo) assay.; also: in the data most compounds retested in dose-response had high values; assay type: functional; settings: 9.37 µM
T3 sequence (whole entry): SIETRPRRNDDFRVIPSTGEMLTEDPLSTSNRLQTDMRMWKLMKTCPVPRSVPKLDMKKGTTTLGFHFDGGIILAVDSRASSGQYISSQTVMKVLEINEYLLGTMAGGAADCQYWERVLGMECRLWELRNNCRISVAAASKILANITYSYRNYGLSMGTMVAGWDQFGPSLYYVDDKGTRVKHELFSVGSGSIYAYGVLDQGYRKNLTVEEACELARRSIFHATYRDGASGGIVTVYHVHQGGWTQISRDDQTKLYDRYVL

[7] = species on record: Homo sapiens; assay: To identify inhibition of the IFN signalling (Jak-Stat) pathway via expression of an eGFP reporter gene under the control of an IFN-stimulated response element (ISRE) containing MxA promoter.; assay type: functional; settings: 30 µM
[8] = target: T4, Tyrosyl-tRNA synthetase, putative (Trypanosoma cruzi (strain CL Brener)) (UniProt Q4DSP6); assay: Trypanosoma cruzi tyrosyl tRNA synthetase (TcYRS) _High Tyrosine SOP; assay type: functional; settings: 30 µM; also: in the data most compounds retested in dose-response had high values
T4 sequence (whole entry): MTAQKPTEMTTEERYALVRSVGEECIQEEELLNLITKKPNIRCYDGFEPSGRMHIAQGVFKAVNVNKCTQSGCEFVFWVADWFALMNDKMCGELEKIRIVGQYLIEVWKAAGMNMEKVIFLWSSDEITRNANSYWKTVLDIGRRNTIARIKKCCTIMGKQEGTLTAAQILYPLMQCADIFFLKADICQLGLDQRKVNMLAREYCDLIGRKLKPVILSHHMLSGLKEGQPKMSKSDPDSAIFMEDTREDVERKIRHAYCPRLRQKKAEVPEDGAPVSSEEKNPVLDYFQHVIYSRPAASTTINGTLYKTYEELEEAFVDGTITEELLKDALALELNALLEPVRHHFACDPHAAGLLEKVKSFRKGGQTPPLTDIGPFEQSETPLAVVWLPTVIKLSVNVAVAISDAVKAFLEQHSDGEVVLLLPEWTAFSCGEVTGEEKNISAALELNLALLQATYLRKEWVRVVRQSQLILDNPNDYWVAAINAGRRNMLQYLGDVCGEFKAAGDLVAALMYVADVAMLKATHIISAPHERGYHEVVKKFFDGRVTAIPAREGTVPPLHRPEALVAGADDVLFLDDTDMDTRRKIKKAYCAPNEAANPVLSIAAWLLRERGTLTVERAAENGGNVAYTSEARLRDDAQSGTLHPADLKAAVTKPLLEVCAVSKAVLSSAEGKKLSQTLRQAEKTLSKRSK

[9] = target: T4, Tyrosyl-tRNA synthetase, putative (Trypanosoma cruzi (strain CL Brener)); assay: Trypanosoma cruzi tyrosyl tRNA synthetase (TcYRS) SOP; assay type: functional; settings: 30 µM
[10] = target: Chromo domain-containing protein 1 (Saccharomyces cerevisiae (strain ATCC 204508 / S288c) (Baker's yeast)) (UniProt P32657); assay: ScCHD-1 Enzyme Inhibition Assay; assay type: functional; settings: 30 µM; also: in the data most compounds retested in dose-response had high values
Chain of Chromo domain-containing protein 1 (Saccharomyces cerevisiae (strain ATCC 204508 / S288c) (Baker's yeast)) (P32657 whole entry, the tested form may be a part): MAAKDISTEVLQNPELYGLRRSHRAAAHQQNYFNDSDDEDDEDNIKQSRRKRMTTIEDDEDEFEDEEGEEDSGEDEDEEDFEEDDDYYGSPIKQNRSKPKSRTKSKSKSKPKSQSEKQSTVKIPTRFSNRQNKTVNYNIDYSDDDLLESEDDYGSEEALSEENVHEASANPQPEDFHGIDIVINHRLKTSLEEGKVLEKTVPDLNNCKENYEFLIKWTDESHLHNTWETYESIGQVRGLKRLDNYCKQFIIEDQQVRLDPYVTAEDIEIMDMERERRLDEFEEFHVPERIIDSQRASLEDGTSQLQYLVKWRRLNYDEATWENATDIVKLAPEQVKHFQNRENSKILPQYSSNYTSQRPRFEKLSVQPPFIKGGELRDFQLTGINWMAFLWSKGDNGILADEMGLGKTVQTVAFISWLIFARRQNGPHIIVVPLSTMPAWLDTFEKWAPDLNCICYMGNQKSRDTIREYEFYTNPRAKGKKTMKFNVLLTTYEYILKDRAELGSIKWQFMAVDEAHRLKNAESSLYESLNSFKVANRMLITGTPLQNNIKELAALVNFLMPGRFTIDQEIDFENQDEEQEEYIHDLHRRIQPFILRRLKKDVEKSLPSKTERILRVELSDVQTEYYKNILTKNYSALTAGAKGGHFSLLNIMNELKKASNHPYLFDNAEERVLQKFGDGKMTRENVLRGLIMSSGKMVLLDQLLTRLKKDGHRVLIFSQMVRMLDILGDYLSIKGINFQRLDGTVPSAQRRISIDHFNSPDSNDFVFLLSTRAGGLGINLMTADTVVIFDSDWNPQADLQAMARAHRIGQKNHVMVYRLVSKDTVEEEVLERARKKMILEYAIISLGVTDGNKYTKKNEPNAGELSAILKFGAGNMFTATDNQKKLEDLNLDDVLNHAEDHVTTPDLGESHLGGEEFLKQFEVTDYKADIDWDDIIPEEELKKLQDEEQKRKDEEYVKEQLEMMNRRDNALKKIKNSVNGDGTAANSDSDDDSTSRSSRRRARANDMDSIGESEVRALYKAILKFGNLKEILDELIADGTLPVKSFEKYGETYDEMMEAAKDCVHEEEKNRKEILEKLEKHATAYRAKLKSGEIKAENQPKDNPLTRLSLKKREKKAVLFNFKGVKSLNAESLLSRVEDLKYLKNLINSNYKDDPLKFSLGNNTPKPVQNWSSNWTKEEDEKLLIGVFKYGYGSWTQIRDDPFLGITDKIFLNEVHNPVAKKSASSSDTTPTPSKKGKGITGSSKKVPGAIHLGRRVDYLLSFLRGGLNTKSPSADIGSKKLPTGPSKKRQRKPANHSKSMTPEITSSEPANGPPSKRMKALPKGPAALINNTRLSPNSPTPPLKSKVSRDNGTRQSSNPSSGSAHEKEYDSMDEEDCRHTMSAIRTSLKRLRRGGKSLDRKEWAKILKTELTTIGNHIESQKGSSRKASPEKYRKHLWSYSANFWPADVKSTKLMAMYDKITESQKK

Chain of Protein translocase subunit SecA (Escherichia coli (strain K12)) (P10408 whole entry): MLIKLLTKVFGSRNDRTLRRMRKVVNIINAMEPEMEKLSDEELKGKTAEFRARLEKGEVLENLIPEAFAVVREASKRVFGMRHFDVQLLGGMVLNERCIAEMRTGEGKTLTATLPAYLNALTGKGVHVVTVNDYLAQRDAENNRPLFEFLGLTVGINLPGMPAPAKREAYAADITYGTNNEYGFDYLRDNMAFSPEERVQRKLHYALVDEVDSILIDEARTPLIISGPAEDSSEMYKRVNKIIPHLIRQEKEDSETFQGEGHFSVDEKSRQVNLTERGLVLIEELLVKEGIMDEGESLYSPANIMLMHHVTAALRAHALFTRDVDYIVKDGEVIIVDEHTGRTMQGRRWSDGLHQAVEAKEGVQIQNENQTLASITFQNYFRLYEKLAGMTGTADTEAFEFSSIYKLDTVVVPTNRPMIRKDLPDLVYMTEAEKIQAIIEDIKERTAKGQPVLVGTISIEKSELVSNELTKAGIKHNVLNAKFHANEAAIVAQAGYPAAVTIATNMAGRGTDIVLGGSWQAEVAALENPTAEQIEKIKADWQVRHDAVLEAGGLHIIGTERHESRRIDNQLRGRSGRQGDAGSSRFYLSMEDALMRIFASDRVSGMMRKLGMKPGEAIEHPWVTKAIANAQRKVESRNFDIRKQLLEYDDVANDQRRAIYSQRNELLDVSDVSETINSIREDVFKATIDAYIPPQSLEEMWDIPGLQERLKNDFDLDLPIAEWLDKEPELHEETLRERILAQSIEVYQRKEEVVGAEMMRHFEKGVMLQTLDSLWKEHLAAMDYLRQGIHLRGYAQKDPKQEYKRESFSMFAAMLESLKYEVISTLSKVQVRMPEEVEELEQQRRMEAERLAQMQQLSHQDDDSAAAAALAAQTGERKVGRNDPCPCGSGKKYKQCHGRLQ

Structure (SMILES)	Percent Effect [1] [%]	Percent Effect [2] [%]	Percent Effect [3] [%]	Percent Effect [4] [%]	Percent Effect [5] [%]	Percent Effect [6] [%]	Percent Effect [7] [%]	Percent Effect [8] [%]	Percent Effect [9] [%]	Percent Effect [10] [%]
CCCc1cc(C(=O)N2CCCC2c2cccnc2)[nH]n1 (stereo not given)	-2.28	13.5	7.33	2.81	4.54	17.1	10.1	4.79	14.6	-3.7
CS(=O)(=O)NCC1CCCN(C(=O)c2cc3ccccc3o2)C1 (stereo not given)	-0.17	28.6	3.25	3.36	-9.22	15.1	11.5	5.88	23.5	-10.2
CNc1ccc(CC2CCCN(C(=O)c3cnc(C)nc3)C2)nn1 (stereo not given)	0.212	12	-9.66	-0.197	4.87	17.1	12.2	5.29	12.5	-20.6
CN(C)c1cc2c(nn1)CCN(C(=O)Cc1noc3ccccc13)C2	-0.898	0	-2.79	6.85	2.87	-0.427	-24.3	4.31	-1.21	-2.37
Cn1cc(CN2CCCN(C(=O)c3cn4ccccc4n3)CC2)cn1	-2.59	25.6	-16.8	4.04	-0.41	20.1	13.6	3.35	22.9	15.2
OC(COc1ccccc1)CN1CCc2c(ncn2C2CC2)C1 (stereo not given)	-6.24	8	5.27	-6.02	-1.77	3.65	15.6	5.79	7.69	-12.1
Cc1cnc(CN(C)C2CCN(CCc3cnn(C)c3)C2)o1 (stereo not given)	-3.84	0	0.368	-1	2.66	3.65	2.79	4.74	5.13	-8.2
Cn1cc(C(=O)NC2CCN(Cc3ccn(C)c(=O)c3)CC2)cn1	-0.0592	-7.69	-4.2	-1.41	4.51	3.67	26.8	-1.44	-3.61	-4.65
Cc1ccccc1-c1noc(CN2CCn3c(nnc3C3CC3)C2)n1	-6.21	-25.6	-13.3	-3.1	-0.41	5.21	15.8	0.478	1.21	-7.86
COCCN1CCCC1c1nccnc1Nc1nc(C)cs1 (stereo not given)	-2.72	12	5.33	-2.56	3.98	7.55	21.3	9.52	15	-24.9
O=C(c1cc(C2CC2)on1)N1CC[C@]2(C[C@H](Oc3cccnc3)CO2)C1	-7.12	1.3	-0.278	6.52	-12.2	6.27	-3.24	1.58	5.13	0.522
Cc1cccc(CN2CCc3nnc(CN4CCCC4=O)n3CC2)n1	-3.64	14.3	1.97	-2.06	-2.28	8.67	9.65	4.83	10	-8.05
CCc1ccc(S(=O)(=O)N2CCC3(CC(C(=O)NC)=NO3)C2)cc1 (stereo not given)	-3.25	1.3	3.29	5.36	-4.05	4.68	-7.8	1.58	5.13	0.139
O=C(c1ccco1)N1C[C@H]2CCCN(CC3CCOCC3)[C@H]2C1	-3.2	6.49	-2.43	-4.77	-1.62	11.9	1.5	4.74	15.4	-2.11
Cc1ccc2cc(C(=O)NCCn3nc4ccccn4c3=O)[nH]c2c1	-1.72	10.3	-11.1	-8.36	1.23	16.3	19.6	-1.44	1.21	-7.76
c1ccc(-n2ncc(CN3CCCC3Cn3cccn3)n2)cc1 (stereo not given)	-6.8	-13	24.4	-2.61	-0.205	5.44	1.65	-1.96	-2.35	3.05
Cc1ncccc1NC(=O)C1=NOC2(CCN(Cc3nccs3)C2)C1 (stereo not given)	-7.98	-14.3	2.46	-0.682	4.45	17.7	-6.55	6.84	15.4	5.53
O=C(NCc1cc[nH]n1)N(CCCO)C1CCc2ccccc21 (stereo not given)	-1.28	8	-0.45	0	-1.77	2.29	1.81	3.68	2.56	-7.56
O=C(NCCCn1ccnc1)N1CCN(c2cccs2)CC1	-5.79	-10.4	7.23	2.42	-9.22	12.8	-11.9	28.4	11.8	0.725
COc1c(C2CCCN2C(=O)c2c[nH]c3ncccc23)c(C)nn1C (stereo not given)	-5.03	7.79	8.63	-5.41	2.25	7.02	1.49	5.88	7.06	-7.9
O=C(O)c1ccc2ccc(N3CCN(CC4CC4)CC3)n2c1	-3.4	14.3	1.31	3.38	2.74	9.7	7.8	18.4	12.5	-4.22
O=C(c1ccc(F)cc1Cl)N1CCC(Nc2cccnn2)CC1	-3.11	18.2	7.17	5.41	-4.71	7.37	15.6	5.88	18.8	-15.5
CCc1nc(C2CCCN2C(=O)C2=COCC2)no1 (stereo not given)	-6.76	0	1.81	-4.02	-0.444	-2.46	12.2	4.74	-2.56	-3.47
